From PubChem BioAssay
Inconclusive results are not listed. The source made the active and inactive calls.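 Rule for the calls, unless noted: active = RAM network inhibition above 8.4% in each of two replicates, 3 SD over the compound average; inconclusive = above 8.4% inhibition in only one replicate; inactive = 8.4% inhibition or less in each replicate.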

Legend:
[1] = Her2 expression decrease, cell viability multiplex – SKBR3 breast tumor cells, AlphaScreen, ATP viability, primary screen (AID 461;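 active = Her2 level under about 52% in both replicate screens, with viability over 70% of control, limit read from the data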;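 for Her2 level: lower value means less Her2 protein in the cells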;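 for viability: percent of carrier control wells set as 100% viability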); conditions: SKBR3 Her2 protein level, 18-24 h, measured here: SKBR3 viability, ATP luminescence, at 10 µM
[2] = molecular target: Receptor tyrosine-protein kinase erbB-2 (Homo sapiens) (UniProt P04626); assay: as above; conditions: 18-24 h, at 10 µM, stronger effect = lower value
Sequence of Receptor tyrosine-protein kinase erbB-2 (Homo sapiens) (P04626 whole entry, looked up): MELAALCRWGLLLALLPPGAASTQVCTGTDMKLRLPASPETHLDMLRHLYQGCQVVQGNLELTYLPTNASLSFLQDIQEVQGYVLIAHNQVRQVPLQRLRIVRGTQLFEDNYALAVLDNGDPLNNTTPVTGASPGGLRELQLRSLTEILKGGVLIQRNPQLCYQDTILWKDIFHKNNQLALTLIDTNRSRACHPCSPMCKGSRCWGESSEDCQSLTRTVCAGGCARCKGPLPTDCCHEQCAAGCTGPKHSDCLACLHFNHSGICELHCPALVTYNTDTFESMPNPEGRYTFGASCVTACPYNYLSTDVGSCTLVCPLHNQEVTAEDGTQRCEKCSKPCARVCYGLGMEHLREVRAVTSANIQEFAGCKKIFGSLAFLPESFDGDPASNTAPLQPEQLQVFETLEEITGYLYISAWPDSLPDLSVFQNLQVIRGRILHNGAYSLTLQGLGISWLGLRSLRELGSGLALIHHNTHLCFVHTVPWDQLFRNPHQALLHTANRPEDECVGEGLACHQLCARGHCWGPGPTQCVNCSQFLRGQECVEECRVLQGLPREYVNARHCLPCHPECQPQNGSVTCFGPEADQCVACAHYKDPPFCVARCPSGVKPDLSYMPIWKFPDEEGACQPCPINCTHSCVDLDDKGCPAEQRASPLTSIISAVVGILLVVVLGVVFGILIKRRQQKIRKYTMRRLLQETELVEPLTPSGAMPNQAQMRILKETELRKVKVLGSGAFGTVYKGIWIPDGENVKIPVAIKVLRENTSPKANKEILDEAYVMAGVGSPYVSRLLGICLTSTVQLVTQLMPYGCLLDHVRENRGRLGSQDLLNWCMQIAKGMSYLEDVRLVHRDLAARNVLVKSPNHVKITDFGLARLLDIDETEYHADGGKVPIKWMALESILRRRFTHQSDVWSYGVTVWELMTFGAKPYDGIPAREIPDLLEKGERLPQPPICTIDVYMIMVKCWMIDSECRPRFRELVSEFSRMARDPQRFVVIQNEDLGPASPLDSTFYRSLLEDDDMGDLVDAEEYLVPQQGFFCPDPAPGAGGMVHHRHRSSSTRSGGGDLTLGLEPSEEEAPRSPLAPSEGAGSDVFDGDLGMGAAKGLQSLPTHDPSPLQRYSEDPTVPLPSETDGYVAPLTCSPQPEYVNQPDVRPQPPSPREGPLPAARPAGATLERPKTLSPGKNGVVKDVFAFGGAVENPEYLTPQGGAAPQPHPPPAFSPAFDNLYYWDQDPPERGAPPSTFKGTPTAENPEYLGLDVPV

[3] = reduced viability of SK-BR-3 breast cancer cells – cell-based, 24 h, human, pilot screen (AID 572;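 active = viability at or below 10% of carrier control in both of two separate runs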;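 note: compound exposure lasted between 18 and 24 h rather than exactly 24 h; 100% = carrier-treated control wells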); conditions: SK-BR-3 viability, CellTiter-Glo luminescence, at 10 µM, stronger effect = lower value
[4] = HUVEC growth inhibition – cell-based, human, primary screen (AID 575;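 active = viability at or below 30% in both replicate assays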;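 note: 100% = median of untreated cell wells with 0.1% DMSO on each plate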); conditions: HUVEC proliferation, CellTiter-Glo luminescence, 72 h; at 10 µM; stronger effect = lower value
[5] = H69AR cell proliferation blockers – human, duplicate replicates, primary screen (AID 580;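 active = viability at or under a set limit in both replicates, limit being median viability minus 3 SD, cut at about 48% in these data, passing the limit was not always enough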;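 note: 100% = mean luminescence of untreated wells and 0% = no signal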); conditions: H69AR lung tumor cells viability, ATP luminescence, 72 h; at 10 µM; stronger effect = lower value
[6] = MRP1 drug-resistance reversers in H69AR cells – cell-based, doxorubicin co-treatment, pilot screen (AID 601;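 active = viability loss from added drug above about 55%, and viability with drug at most 40%, in both replicates, limit read from the data, passing the limit was not always enough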); conditions: CellTiter-Glo, 72 h, at 10 µM; for differential viability (reversal): stronger effect = higher value
[7] = yeast transport mutant growth inhibition pilot in 384-well plates, post-Golgi transport modulator project (AID 636; in the data active = inhibition above about 31%); conditions: absorbance 615 nm, about 18 h, stronger effect = higher value
[8] = growth suppression of yeast trafficking mutant, preliminary HTS, modulators of trafficking downstream of Golgi apparatus project, 1536-format plate, OD 615 nm (AID 637; in the data active = inhibition above about 30%); conditions: yeast transport mutant growth, absorbance 615 nm, 18 h; stronger effect = higher value
[9] = S. cerevisiae growth inhibition in permissive medium (OD615), pilot counter-assay for S. cerevisiae lifespan shortening project, permissive growth control (AID 705;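 active = growth inhibition above 25% in both replicates, a cutoff set 3 SD above the mean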); conditions: OD615, 24 h, at 10 µM, stronger effect = higher value
[10] = S. cerevisiae growth inhibition in restrictive medium, OD615, pilot screen, restrictive growth control, yeast lifespan reduction project (AID 706;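 active = growth inhibition above a set limit, 3 SD over mean compound inhibition, in both replicates, cut at about 43% in these data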;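 note: modified DeaD lifespan yeast strain shifted to restrictive glucose medium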); conditions: OD615, 48 h, at 10 µM, stronger effect = higher value
[11] = doxorubicin toxicity protection in MRP-1 cells – H69AR cells, CellTiter-Glo, duplicate, MRP-1 activator project, pilot screen (AID 807;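 active = viability increase at or above a cutoff of the median across tested compounds plus 3 SD, cut at about 8.5% in these data, passing the limit was not always enough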;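 note: compound pretreatment 18-22 h then 72 h combined with doxorubicin; 0% = doxorubicin alone and 100% = vehicle without doxorubicin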); conditions: H69AR viability with doxorubicin, CellTiter-Glo luminescence; at 10 µM; stronger effect = higher value
[12] = viability of HCT116 without oncogenic beta-catenin – human colon tumor cells, pilot screen (AID 823;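 active = cell viability at or below a set limit in both duplicate runs, the limit being the all-compound median minus 4 SD, cut at about 23% in these data, passing the limit was not always enough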;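 note: 0% = wells killed by 20 µM Hyamine and 100% = untreated DMSO cell wells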); conditions: HCT116 beta-catenin knockout viability, CellTiter-Glo, 60 h; at 10 µM; stronger effect = lower value
[13] = viability of PTEN-null HCT116 cells – cell-based, HCT116 clonal line, CellTiter-Glo, pilot screen (AID 824;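 active = viability at or below 27.92% in each of two runs, the all-compound median minus 4 SD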;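 note: 0% = 20 µM Hyamine control and 100% = vehicle cell control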); conditions: HCT116 PTEN-deleted viability, 60 h, at 10 µM, stronger effect = lower value
[14] = RAM pathway blockade in budding yeast – dse1pr::URA3 reporter, 5-FOA selection, pilot screen (AID 869;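 active = inhibition over a set limit, the all-compound mean plus 3 SD, in both replicate runs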;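 note: 0% = DMSO wells with no growth and 100% = 10 µM 1-NA-PP1 with full growth; RAM network block rescues cells from 5-FOA so hits raise OD615 growth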); conditions: S. cerevisiae dse1pr::URA3 5-FOA growth, OD615, 2 d; at 10 µM; stronger effect = higher value; strain carries analog-sensitive mutant Cbk1 kinase
[15] = RAM signaling pathway blockade in yeast – S. cerevisiae, Pdr1DBD-CYC8 efflux-inhibited sensitized strain, primary screen (AID 1298);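 note: 0% = DMSO untreated cells without growth and 100% = 10 µM 1-NA-PP1 full growth; higher means more yeast growth rescued from 5-FOA killing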; conditions: S. cerevisiae cbk1-as DSE1-URA3 strain, 5-FOA growth OD615, 2 d; at 50 µM; stronger effect = higher value
[16] = H69AR cells + 2 uM doxorubicin, measured here: viability with 2 uM doxorubicin, stronger effect = lower value
[17] = H69AR cells, compound alone cytotoxicity

Structure (SMILES) | viability [1] [%] | Her2 level [2] | viability [3] | viability [4] | viability [5] | differential viability (reversal) ([6]; H69AR cells + 2 uM doxorubicin) | viability [6, 16] [%] | viability [6, 17] [%] | inhibition [7] | inhibition [8] | growth inhibition [9] | growth inhibition [10] | viability increase [11] | viability [12] | viability [13] | inhibition [14] | RAM network inhibition [15]
Cc1nc2sc(C(c3cccs3)N3CC(C)CC(C)C3)c(O)n2n1 (stereo not drawn) | 89.5 | 92% (inactive) | 89.5% (inactive) | 108% (inactive) | 95.2% (inactive) | 1.38% (inactive) | 93.8 | 95.2 | -0.27% (inactive) | 8.85% (inactive) | -11.2% (inactive) | -10.1% (inactive) | -2.1% (inactive) | 107% (inactive) | 95.2% (inactive) | 1.53% (inactive) | 5.64% (inactive)
O=C(CSc1nc(-c2ccco2)cc(C(F)(F)F)n1)NCCCn1ccnc1 | 94 | 93% (inactive) | 94% (inactive) | 64.9% (inactive) | 94.7% (inactive) | -4.19% (inactive) | 98.9 | 94.7 | -2.53% (inactive) | -2.3% (inactive) | -8.51% (inactive) | -15.7% (inactive) | -0.15% (inactive) | 98.6% (inactive) | 96.3% (inactive) | 1.44% (inactive) | 9.1% (inactive)
COC(=O)CCCCC(=O)C1C(=O)CC(C)(C)C(C(=O)OC)C1=O (stereo not drawn) | 91.5 | 118% (inactive) | 91.5% (inactive) | 91.2% (inactive) | 91.7% (inactive) | -3.76% (inactive) | 95.5 | 91.7 | 2.08% (inactive) | -8% (inactive) | -15.7% (inactive) | -6.2% (inactive) | -1.69% (inactive) | 94.4% (inactive) | 93.6% (inactive) | 1.31% (inactive) | -0.78% (inactive)
COc1ccccc1CNC(=O)C1CCC(CNc2c(N3CCOCC3)c(=O)c2=O)CC1 (stereo not drawn) | 90.5 | 126% (inactive) | 90.5% (inactive) | 86.7% (inactive) | 105% (inactive) | 12% (inactive) | 92.8 | 105 | 1.03% (inactive) | 3% (inactive) | -3.5% (inactive) | 8.34% (inactive) | 0.11% (inactive) | 101% (inactive) | 104% (inactive) | 1.35% (inactive) | 3.53% (inactive)
COc1ccc(CCNC(=O)c2cnn3ccccc23)c(OC)c1OC | 92.5 | 98.5% (inactive) | 92.5% (inactive) | 78.8% (inactive) | 96.5% (inactive) | -0.525% (inactive) | 97 | 96.5 | -5.6% (inactive) | -2.67% (inactive) | -9.7% (inactive) | -2.3% (inactive) | -1.15% (inactive) | 101% (inactive) | 87.8% (inactive) | 1.33% (inactive) | 3.06% (inactive)
COC(=O)CSC1=NS(=O)(=O)c2ccccc21 | 143 | 92% (inactive) | 143% (inactive) | 60% (inactive) | 62.6% (inactive) | -26.7% (inactive) | 89.3 | 62.6 | -7.43% (inactive) | -2.3% (inactive) | 94.3% (active) | 98.3% (active) | -0.32% (inactive) | 99.4% (inactive) | 96.4% (inactive) | -0.34% (inactive) | -1.77% (inactive)
O=C(O)c1ccc2c(c1)C(=O)N(c1ccc(Cl)cn1)C2=O | 98 | 111% (inactive) | 98% (inactive) | 105% (inactive) | 87.2% (inactive) | -0.91% (inactive) | 88.2 | 87.2 | -5.47% (inactive) | 0.33% (inactive) | -12.8% (inactive) | -10.8% (inactive) | -2.33% (inactive) | 102% (inactive) | 96.2% (inactive) | 1.22% (inactive) | -0.74% (inactive)
COc1ccc(S(=O)(=O)Cc2ccc(C(=O)NCCc3ccc(S(N)(=O)=O)cc3)o2)cc1 | 94.5 | 114% (inactive) | 94.5% (inactive) | 91.6% (inactive) | 91.7% (inactive) | 12.1% (inactive) | 79.6 | 91.7 | -4.13% (inactive) | -2.67% (inactive) | -0.09% (inactive) | -4.47% (inactive) | 0.71% (inactive) | 102% (inactive) | 99.1% (inactive) | 0.71% (inactive) | 0.1% (inactive)
CC1(C)CC(=O)C=C(Nc2ccc(OCC(F)(F)C(F)F)cc2)C1 | 95 | 104% (inactive) | 95% (inactive) | 92.8% (inactive) | 103% (inactive) | 12.9% (inactive) | 89.9 | 103 | 0.38% (inactive) | -12.3% (inactive) | -3.99% (inactive) | 5.75% (inactive) | 1.17% (inactive) | 89.5% (inactive) | 90.2% (inactive) | -0.6% (inactive) | 3.07% (inactive)
